Measured values published in PubChem BioAssay (EPA / NIEHS).
The source made the active and inactive calls. Rule for the calls: active = hit-call score of the fitted dose curve at least 0.9, where 1 is the maximum; inactive = score below 0.9.

These compounds were tested against Myc proto-oncogene protein (Homo sapiens) (UniProt P01106) (assay: ATG_Myc_CIS: Attagene CIS-FACTORIAL HepG2 Assay for human Myelocytomatosis (Myc) Proto-Oncogene Transcription Factor (AID 2282990)). Settings: HepG2, Attagene cis-reporter transcription factor activity; actives raise or lower the signal.
Chain of Myc proto-oncogene protein (Homo sapiens) (P01106 whole entry, looked up): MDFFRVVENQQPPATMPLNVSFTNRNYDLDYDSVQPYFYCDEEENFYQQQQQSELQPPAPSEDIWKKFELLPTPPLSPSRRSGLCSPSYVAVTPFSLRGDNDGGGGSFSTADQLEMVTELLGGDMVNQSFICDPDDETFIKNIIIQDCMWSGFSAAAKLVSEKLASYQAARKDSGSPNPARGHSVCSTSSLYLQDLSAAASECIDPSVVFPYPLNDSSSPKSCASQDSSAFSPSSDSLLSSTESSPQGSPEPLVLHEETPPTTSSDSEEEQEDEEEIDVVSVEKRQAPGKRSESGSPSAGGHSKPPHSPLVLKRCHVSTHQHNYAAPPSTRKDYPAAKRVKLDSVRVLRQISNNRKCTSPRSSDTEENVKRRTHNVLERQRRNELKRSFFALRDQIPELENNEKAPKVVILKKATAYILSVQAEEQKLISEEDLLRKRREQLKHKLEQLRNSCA
Procedure: ATG_CIS is a cell-based, multiplexed-readout assay that uses HepG2, a human liver cell line, with measurements taken at 24 hours after chemical dosing in a 24-well plate.ATG_Myc_CIS is one of 52 assay component(s) measured or calculated from the ATG_CIS assay. It is designed to make measurements of mRNA induction, a form of inducible reporter, as detected with fluorescence intensity signals by Reverse transcription polymerase chain reaction (RT-PCR) and Capillary electrophoresis technology.Data from the assay component ATG_Myc_CIS was analyzed into 1 assay endpoint. This assay endpoint, ATG_Myc_CIS, was analyzed with bidirectional fitting relative to DMSO as the negative control and baseline of activity. Using a type of inducible reporter, measures of mRNA for gain or loss-of-signal activity can be used to understand the reporter gene at the transcription factor-level as they relate to the gene MYC. Furthermore, this assay endpoint can be referred to as a primary readout, because this assay has produced multiple assay endpoints where this one serves a reporter gene function. To generalize the intended target to other relatable targets, this assay endpoint is annotated to the dna binding intended target family, where the subfamily is basic helix-loop-helix leucine zipper.
Human liver HepG2 cells are transiently transfected with multiple reporter transcription units (MRTUs) in 6-well plates using FuGene 6 reagent (Roche; 3 ml FuGene/1 mg DNA). The MRTU constructs are regulated by a cis-regulating element (promoter). […] A major difference between the CIS and TRANS system is that in CIS activities of endogenous TFs are measured, whereas the TRANS assay evaluates changes in activities of exogenous, chimeric NR-Gal4 proteins. […] At the end of 24 hour incubation, total RNA was isolated using TriZol reagent (Invitrogen). The isolated RNA is then reverse-transcribed using oligo(dT) primer and Mo-MLV reverse transcriptase (Invitrogen) with DNAse I (Ambion) treatment for 30 min. The one-tenth of the produced cDNA was amplified by PCR using Taq DNA polymerase (Invitrogen) and two reporter sequence-specific primers. The PCR products were fluorescently labeled by primer extension with 6-arboxyfluorescein (6-FAM) 5'-labeled reporter sequence-specific primer (2 min at 95 C, 20 s at 68 C and 10 min at 72 C) and these products were digested with 5U of HpaI (New England Biolabs) for 2h at 37 C. The fragments were purified using Qiaquick PCR columns (Qiagen), analyzed on an ABI 3130xL genetic analyzer (Applied Biosystems) with peak positions identified by using a set of X-rhodamine (ROX)-labeled MapMarker1000 molecular weight standards (BioVentures). The raw capillary electrophoresis data was processed using Attagraph software (Attagene).

outcome, inactive:
CC[C@H](C)C(=O)O[C@H]1C[C@@H](C)C=C2C=C[C@H](C)[C@H](CC[C@@H]3C[C@@H](O)CC(=O)O3)[C@H]21
O=C1CCC(N2C(=O)c3ccccc3C2=O)C(=O)N1 (stereo not given)
CC(=O)OCCC(C)C
O=C1OC(=O)C2C3C=CC(C3)C12 (stereo not given)
COc1cccc(-c2ccc(/C=C\CN3CCCCCC3)cc2Cl)c1
CCC(C)(C)C(=O)O[C@H]1C[C@@H](C)C=C2C=C[C@H](C)[C@H](CC[C@@H]3C[C@@H](O)CC(=O)O3)[C@H]21
C[C@](N)(Cc1ccc(O)c(O)c1)C(=O)O
C=CC(=C)CCC=C(C)C
CC(C)CC(C)(O)C#CC(C)(O)CC(C)C (stereo not given)
CC(C)=CCCC(C)=CC=O
COC(=O)CC(=O)OC
COc1ccc(/C=C/S(=O)(=O)NC(=O)c2ccc(C)cc2Cl)cc1
CC(C)=CCC/C(C)=C/CO
CCCCCCCCCCCCCCCO
CC(O)CN(CCN(CC(C)O)CC(C)O)CC(C)O (stereo not given)
Nc1nc2ncc(CNc3ccc(C(=O)N[C@@H](CCC(=O)O)C(=O)O)cc3)nc2c(=O)[nH]1
COC(=O)c1c(Cl)c(Cl)c(C(=O)OC)c(Cl)c1Cl
Cn1c(=O)c2c(ncn2C)n(C)c1=O
O=C(O)c1cc(N=Nc2ccc(S(=O)(=O)Nc3ccccn3)cc2)ccc1O
CNS(=O)(=O)c1cc(C(=O)N2CCC(CCN3C4CCC3CC(n3c(C)nc5ccccc53)C4)(c3cccc(F)c3)CC2)c(Cl)cc1F (stereo not given)
CCOC(=O)COc1ccc2c(c1)CC(NCC(O)c1cccc(Cl)c1)CC2 (stereo not given)
O=c1[nH]c2ccc(S(=O)CCN3CCC(Cc4ccc(F)cc4)CC3)cc2o1 (stereo not given)
CC(C)=CCC/C(C)=C\CO
O=C(O)c1cccc(Oc2ccccc2)c1
CC/C(=C\C(=N/O)C(N)=O)C(C)[N+](=O)[O-] (stereo not given)
CCNc1ccccc1
O=C(O)c1cccc(N(Cc2cccnc2)c2ccc(OC(F)F)c(OC(F)F)c2)c1
CCCCC(CC)COC(=O)CCCCCCCCC(=O)OCC(CC)CCCC (stereo not given)
CC(=O)c1ccc2c(c1)[C@H](NC(=O)c1ccc(F)cc1)[C@@H](O)C(C)(C)O2
Cc1ccc(O)cc1
Nc1cccc(N)c1
CC[C@H]1OC(=O)[C@H](C)[C@@H](O[C@H]2C[C@@](C)(OC)[C@@H](O)[C@H](C)O2)[C@H](C)[C@@H](O[C@@H]2O[C@H](C)C[C@H](N(C)C)[C@H]2O)[C@](C)(O)C[C@@H](C)C(=O)[C@H](C)[C@@H](O)[C@]1(C)O
CC(C)CCCCCCCOC(=O)CCCCC(=O)OCCCCCCCC(C)C
Cn1c(=O)cc(Oc2ccc(F)cc2F)c2cnc(NCC(C)(C)O)nc21
COc1ccc2sc(C(=O)Nc3nnn[nH]3)c(OC(C)C)c2c1
COCCOCCOCCOC
Cn1cnc([N+](=O)[O-])c1Sc1ncnc2nc[nH]c12

AC50, active:
Oc1ccc2c(c1)-c1ccccc1C2 63.1 µM
CCCN(C1CCN(C(=O)C2CCNCC2)CC1)[C@@H]1CCc2ccc(OC)cc2C1 175 µM
O=C(CCCCCCCCc1cccnc1)N1CCC(C=C(c2ccccc2)c2ccccc2)CC1 8.5 µM
